# Reference: PubChem BioAssay AID589 (National Center for Advancing Translational Sciences (NCATS), 2007)
# About 6,200 (11%) of roughly 59,000 compounds were called active. About 9% were inconclusive and are not listed. Cut-off read from the data, not from the text of the source: active = max dye-equivalent concentration above about 10 nM; inconclusive = mostly about 1.1 nM to 9.6 nM; inactive = weaker than that. The entries come from a sample that favours actives as a whole.
# Assay: qHTS Assay for Spectroscopic Profiling in 4-MU Spectral Region
# Conditions: compound autofluorescence, 340/450 nm, 4-MU equivalents; active compounds read high
# In short: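 Compounds in 100 mM Tris, pH 8.0, sat 15 min at room temperature before fluorescence was read at 340 nm excitation/450 nm emission; a per-plate six-point 4-MU standard curve converted signals to dye-equivalent concentration at each compound concentration.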
row,Structure (SMILES),max dye-equivalent concentration
1,COCc1nnc(NC(=O)CS(=O)(=O)Cc2ccccc2)s1,inactive
2,Cc1ccc(OCCCC(=O)N2CCOCC2)c(C)c1,inactive
3,COc1ccc(-c2n[nH]c(C)c2-c2ccc(OC)c(OC)c2)c(O)c1,inactive
4,O=C(Nc1cccnc1)c1ccc2c(c1)OCO2,inactive
5,COc1ccc(Cl)cc1S(=O)(=O)N1CCN(CC(=O)C(C)(C)C)CC1,inactive
6,COC(=O)[C@H](CCSC)NC(=O)Nc1ccc(OC)cc1,inactive
7,COc1ccc2[nH]c(=O)c(CN(CC3CCCO3)C(=O)Nc3ccccc3)cc2c1 (stereo not given),110 nM (active)
8,CCOC(=O)N1CCN(C(=O)CN(C2CCCCC2)S(C)(=O)=O)CC1,inactive
9,O=C(CCCn1c(SCC(=O)c2ccc(F)cc2)nc2ccccc2c1=O)NCc1ccco1,inactive
10,O=C(c1cccs1)N1CCC(c2nc3ccccc3s2)CC1,inactive
11,CCC(=O)Nc1nc2ccccc2n1Cc1ccccc1C,inactive
12,Cc1ccc(C(=O)NC2CCN(C(=O)N3CCOCC3)CC2)cc1,inactive
13,CCOC(=O)N1CCN(CC(=O)Nc2cc(C)nn2-c2nc3ccccc3s2)CC1,inactive
14,COc1ccc(C2=CC(c3cccc(OC)c3)n3nnnc3N2)cc1 (stereo not given),13 nM (active)
15,O=C(CC1OC(=O)c2ccccc21)NC1CCCCC1 (stereo not given),inactive
16,c1ccc2c(Nc3ccncc3)nc(-c3ccc4c(c3)OCO4)nc2c1,19 nM (active)
17,O=C(c1cccc(F)c1)N1CCC2(CCCN(Cc3ccncc3)C2)CC1,inactive
18,Nc1ncc(-c2cc3ccccc3oc2=O)s1,inactive
19,O=c1c(-c2ccc(F)cc2)nc2cncnc2n1-c1ccccc1,inactive
20,Cc1cc(N2CCN(Cc3ccc4c(c3)OCO4)CC2)n2ncnc2n1,inactive
21,CNc1cc(-c2c(C)noc2C)ncn1,inactive
22,CC(C)c1ccc(N2CC(C(=O)Nc3nccs3)CC2=O)cc1 (stereo not given),inactive
23,c1ccc2c(c1)OCC(c1nn3cnnc3s1)O2 (stereo not given),inactive
24,Cc1ccc(CC2CC(=O)N(c3ccc4c(c3)OCCO4)C2=O)cc1 (stereo not given),inactive
25,Cn1c(=O)c2c(nc(NCCc3ccccc3)n2Cc2ccccc2)n(C)c1=O,inactive
26,COC(=O)c1cc(NC(=O)CN2CCC(C(N)=O)(N3CCCCC3)CC2)cc(C(=O)OC)c1,inactive
27,O=C(c1cnccn1)N1CCC2(CCCN(Cc3ccccc3)C2)CC1,inactive
28,CC(C)OC(=O)C(C#N)c1nc2ccccc2nc1N1CCN(Cc2ccc3c(c2)OCO3)CC1 (stereo not given),110 nM (active)
29,COc1ccc2c(CC(=O)Nc3nnc(C4CC4)s3)coc2c1,11 nM (active)
30,CCCn1c(SCC(N)=O)nnc1C(C)C,inactive
